# Records with an inconclusive call do not appear. Activity calls are given as the source filed them. The calls were made as follows: active = hit-call score of the fitted dose curve at least 0.9, where 1 is the maximum; inconclusive = response in the unintended direction; inactive = score below 0.9.
# Experiment: CCTE_Simmons_CellTiterGLO_HEK293T: Viability Assessment in CCTE's Assays for Thyroperoxidase (TPO) Inhibition, Simmons Lab (AID 2283665);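 as to AC50: cells exposed to compound for 24 h before readout; actives reduce ATP signal below DMSO vehicle meaning cytotoxicity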
# Procedure: CCTE_Simmons_CellTiterGLO_HEK293T is a cell-based, single-readout assay that uses HEK293T, a human kidney cell line, with measurements taken at 24 hours after chemical dosing in a 384-well plate.CCTE_Simmons_CellTiterGLO_HEK293T is the assay component measured from the CCTE_Simmons_CellTiterGLO_HEK293T assay. It is designed to make measurements of ATP content, a form of viability reporter, as detected with bioluminescence signals by Luciferase-coupled ATP quantitation technology. This is a secondary cytotoxicity assay to CCTE_Simmons_AUR_TPO to estimate a cellular tolerance limit.Data from the assay component CCTE_Simmons_CellTiterGLO_HEK293T was analyzed at the endpoint, CCTE_Simmons_CellTiterGLO_HEK293T, in the positive analysis fitting direction relative to DMSO as the negative control and baseline of activity. Using a type of viability reporter, measures of ATP content for loss-of-signal activity can be used to understand the viability. This assay was run in parallel with aeid 1508 as a means of indicating the range of chemical cytotoxicity or reactivity. To generalize the intended target to other relatable targets, this assay endpoint is annotated to the cell cycle intended target family, where the subfamily is cytotoxicity.
# Human HEK293T cells (GenHunter; Nashville, Tennessee) were seeded overnight in 384-well, solid white assay plates (Greiner, BioExpress) at a density of 10 000 cells per well in 65 ul Dulbecco's Modified Eagle Medium (Life Technologies; Carlsbad, California) supplemented with 1% fetal bovine serum (HyClone; Logan, Utah). Test compounds were administered using the HDRT as described earlier to achieve a 0.5% final DMSO concentration. Cells were then incubated at 37C for 24 hr in a humidified 5% CO2 incubator. Cell Titer Glo (Promega; Madison, WI) reagent (25 ul) was then added by the BioTek MicroFlo and microplates were incubated at room temperature in the dark for 20min. Plates were read on a plate reader (FLUOStar Optima) using an endpoint luminescence protocol (top read). Three biological replicates of technical singles were run for every chemical concentration tested. A titrated range of DCNQ served as a positive control on each plate of the cytotoxicity screening assay.Test chemicals were administered as a titrated series of 8 concentrations from 5 nM up to 87.5 uM [final] for 24 hours prior to single endpoint detection. Three biological replicates of technical singles were run for every chemical concentration tested. Dimethylsulfoxide [DMSO] was used as the vehicle control. Dichlone [DCNQ] was used as the positive control and was administered as a titrated series of 8 concentrations from 1 nM up to 100 uM [final].
SMILES,AC50,outcome
CCCCN(CC)C(=O)SCCC,73.1 µM (active),–
CCCCc1ccc(O)cc1,53.6 µM (active),–
CCCCCCCc1ccc(O)cc1,10.1 µM (active),–
CCC1(c2ccccc2)C(=O)N=C(O)NC1=O (stereo not drawn),–,inactive
Nc1ccc(Cl)cc1,–,inactive
CCOP(=S)(Oc1ccc([N+](=O)[O-])cc1)c1ccccc1 (stereo not drawn),–,inactive
O=S1(=O)OCC2C(CO1)C1(Cl)C(Cl)=C(Cl)C2(Cl)C1(Cl)Cl (stereo not drawn),28.5 µM (active),–
O=c1ssc(Cl)c1Cl,53.8 µM (active),–
Nc1cc2c3c(c1)C(c1ccccc1)=N[C@@H](NC(=O)c1cccnc1)C(=O)N3CC2,–,inactive
[N-]=[N+]=[N-],–,inactive
Cc1ccc(N)cc1N,–,inactive
Nc1ccc2ccccc2c1,–,inactive
c1ccc(OP(Oc2ccccc2)Oc2ccccc2)cc1,–,inactive
CCC(C)(C)c1ccc(O)cc1,28.1 µM (active),–
CC(C)(C)c1ccc(O)cc1,57.4 µM (active),–
c1ccc2c(c1)Nc1ccccc1S2,9.57 µM (active),–
CCOP(=S)(OCC)SCSCC,13.6 µM (active),–
Cc1cccc(N)c1,–,inactive

# — PubChem BioAssay (EPA / NIEHS)
